# Assay results from PubChem BioAssay (NCATS).
# Records with an inconclusive call do not appear. Values without a mark were called inactive. Calls of active or inactive are those of the source. Calls follow the shape of the dose curve; as a rule, active = well fitted inhibition curve with a large enough effect; inconclusive = small, poorly fitted or top-dose-only effect; inactive = no such curve, though single readings can be large or run the other way.
# Assay: BET inhibitor-based combinations targeting novel dependencies in MECOM-rearranged (r) AML: OCI-AML3 cell line (AID 2202232); also: nearly all actives have a fitted effect of over 35% in size
# Details: CellTiter-Glo luminescence, 48 h; Potency: OCI-AML3 viability; series mostly up to 46 µM
# From the text: Ecotropic viral insertion site 1 (EVI1) is located on chromosome 3q26.2 as part of the MECOM (MDS and EVI1 complex) locus. Under normal hematopoiesis, EVI1 is a regulator of hematopoietic stem cell maintenance and self-renewal and EVI1 levels decrease as the cells differentiate. In approximately 5-10% of de novo acute myeloid leukemia (AML) EVI1 is aberrantly expressed, including Chromosomal inv(3)(q21;q26.2) or t(3;3)(q21;q26.2) alterations (MECOM-r) that account for about 50% of AML with EVI1 overexpression 31. AMLs with high levels of EVI1 have a poor prognosis and an overall survival time averaging between 10-14 months. EVI1 overexpression confers resistance in leukemia cells, highlighting the need to develop new targeted therapies for EVI1 overexpressing AMLs.
# Here, we performed an unbiased chemical drug screening by evaluating the single agent activity of a collection of 2,480 oncology-focused, approved and investigational drugs (NCATS Mechanism Interrogation Plates, MIPE v5.0) against a panel of seven AML cell lines. These included four MECOM-r cell-lines (AML-191, AML-194, UCSD-AML1 and HNT-34) and three non-MECOM-r AMLs (MV4-11, OCI-AML3 and SET-2). Exploiting the mechanistic redundancy built in the library, we identified target-level sensitivities in MECOM-r AML cells and relative activity as compared to other AML subtypes.
# A collection of 2480 mechanistically annotated dugs (MIPE v5.0) was used to screen four 3q26.2 rearranged AML cell lines and three non-3q26.2 rearranged AML cell lines. This library purposely exploits redundancy by including multiple inhibitors of key onco-targets, while simultaneously encompassing mechanistic diversity, targeting more than 800 distinct mechanisms of action. Briefly, cells were seeded in 5 uL of growth media using a Multidrop Combi dispenser into 1536 well white polystyrene tissue culture treated plates (Corning) at a density of 500cells/well. For each cell-line, for each of the 2480 drugs in MIPE v5.0 library, an 11-point dose curve was generated via a 1536 pin-tool. Plates were incubated for 48 hr at standard incubator conditions, covered by a stainless steel gasketed lid to prevent evaporation. Cell viability was determined by luminescence based, Cell Titer Glo assay (Promega). In detail, 3 uL of Cell Titer Glo were added to each well and plates were incubated at room temperature for 15 min with a stainless-steel lid in place. Luminescence readings were taken using a Viewlux (PerkinElmer) with a 2 s exposure time per plate. Compound dose-response curves were normalized to DMSO and empty well controls on each plate. Quantitative drug activity data from dose-response curves was determined utilizing area Under the Curve (AUC) and Z-transformed AUC (Z-AUC, a mean-centering transformation applied to each individual cell-line screened).
# Potency is read from the fitted curve at half-maximal effect.
SMILES,Potency,viability (% of control)
C=CC(=O)Nc1cc(Nc2nccc(-c3cn(C)c4ccccc34)n2)c(OC)cc1N(C)CCN(C)C,3.72 µM (active),–
CCNC(=O)C#Cc1ccc2c(C(=Nc3ccc(CN(C)C)cc3)c3ccccc3)c(O)[nH]c2c1,0.144 µM (active),–
CNc1nccc(-c2cccnc2Oc2cc(C(=O)Nc3cccc(C(F)(F)F)c3)ccc2C)n1,2.35 µM (active),–
O=C(Nc1ccc([N+](=O)[O-])cc1Cl)c1cc(Cl)ccc1O,1.66 µM (active),–
Cn1c(CNc2ccc(C(=N)N)cc2)nc2cc(C(=O)N(CCC(=O)O)c3ccccn3)ccc21,–,119% [at 0.315 µM]
CN(N=O)C(=O)N[C@@H]1[C@@H](O)[C@H](O)[C@@H](CO)O[C@@H]1O,inactive,–
CC[C@H](NC(=O)[C@H](CS(=O)(=O)CC1CC1)N[C@@H](c1ccc(F)cc1)C(F)(F)F)C(=O)C(=O)NC1CC1,inactive,–
Cc1cnc(Nc2ccc(OCCN3CCCC3)cc2)nc1Nc1cccc(S(=O)(=O)NC(C)(C)C)c1,2.63 µM (active),–
COc1cc(N2CCC(N)CC2)ccc1Nc1ncc(Cl)c(-c2c[nH]c3ccccc23)n1,5.9 µM (active),–
CC[C@@H](C)Nc1cc(C(=O)NC2CC3CC[C@@H](C2)N3c2ccc(C(=O)C3CC3)cn2)c(C)cc1C(N)=O (stereo not given in full),0.0661 µM (active),–
COc1ccc(CCC(=O)Nc2nc3ccc(Cl)cc3s2)cc1OC,inactive,–
COc1c(N2CCNC(C)C2)c(F)cc2c(=O)c(C(=O)O)cn(C3CC3)c12 (stereo not given),inactive,–
C[C@H](Nc1ncnc2nc[nH]c12)c1cc2cccc(Cl)c2c(=O)n1-c1ccccc1,0.934 µM (active),–
CCCn1c(=O)c2[nH]c(-c3cnn(Cc4cccc(C(F)(F)F)c4)c3)nc2n(CC)c1=O,inactive,–
CC(=O)OC[C@@H]1O[C@@H](n2ccc(=O)[nH]c2=O)[C@H](OC(C)=O)[C@H]1OC(C)=O,inactive,–
CN(C)CCOC(c1ccccc1)c1ccccc1,inactive,–
CC(C)c1ccc2oc3nc(N)c(C(=O)O)cc3c(=O)c2c1,14.8 µM (active),–
N#CN1CCC[C@@H](n2nc(-c3ccc(Oc4ccc(F)cc4F)cc3)c(C(N)=O)c2N)C1,10.5 µM (active),–
CC[C@H](NC(C)C)[C@H](O)c1ccc(O)c2[nH]c(=O)ccc12,inactive,–
O=Nc1c(-c2c(O)[nH]c3cc(Br)ccc23)[nH]c2ccccc12,11.8 µM (active),–

SMILES,Potency,viability (% of control)
C[C@H](NC(=O)Cc1cc(F)cc(F)c1)C(=O)N[C@H](C(=O)OC(C)(C)C)c1ccccc1,inactive,–
Cc1cccc(N(C)C(=S)Oc2ccc3ccccc3c2)c1,inactive,–
Cc1ccc(Nc2nccc(N(C)c3ccc4c(C)n(C)nc4c3)n2)cc1S(N)(=O)=O,16.6 µM (active),–
COc1cc2c(cc1-c1c(C)noc1C)ncc1[nH]c(=O)n([C@H](C)c3ccccn3)c12,0.468 µM (active),–
NC1(C(=O)N[C@@H](CCO)c2ccc(Cl)cc2)CCN(c2ncnc3[nH]ccc23)CC1,6.61 µM (active),–
CC1(C)O[C@@H]2C[C@H]3[C@@H]4CCC5=CC(=O)C=C[C@]5(C)[C@@]4(F)[C@@H](O)C[C@]3(C)[C@]2(C(=O)CO)O1,inactive,–
Cc1ccc(C(=O)Nc2cccc(C(F)(F)F)c2)cc1Nc1nc(-c2cccnc2)nc2c1cnn2C,8.33 µM (active),–
COc1cc(F)c(C(C)C)cc1-c1ccc(C(F)(F)F)cc1CN1C(=O)O[C@H](c2cc(C(F)(F)F)cc(C(F)(F)F)c2)[C@@H]1C,inactive,–
NCC1CCN(c2nccc(-c3ccc4ccccc4c3)n2)CC1,4.68 µM (active),–
COc1cc(C)c(Sc2cnc(NC(=O)c3ccc(CNC(C)C(C)(C)C)cc3)s2)cc1C(=O)N1CCN(C(C)=O)CC1 (stereo not given),14.8 µM (active),–
O=c1cc(N2CCOCC2)oc2c(-c3cccc4c3sc3ccccc34)cccc12,8.33 µM (active),–
COc1ccc(F)c(F)c1C(=O)c1cnc(NC2CCN(S(C)(=O)=O)CC2)nc1N,1.86 µM (active),–
CNNCc1ccc(C(=O)NC(C)C)cc1,inactive,–
CC(N)C12CC3CC(CC(C3)C1)C2 (stereo not given),inactive,–
C[C@]12C=CC(=O)C=C1CC[C@@H]1[C@@H]2[C@@H](O)C[C@@]2(C)[C@H]1CC[C@]2(O)C(=O)CO,inactive,–
CC(=O)Oc1ccccc1C(=O)Nc1ncc([N+](=O)[O-])s1,18.6 µM (active),–
O=C(C(c1ccccc1)c1ccccc1)N1CCN(CC(O)COc2cccc3ncccc23)CC1 (stereo not given),11.8 µM (active),–
NCCCCCC(=O)O,0.0037 µM (active),–
CC(C)c1cc(CNc2nc(Nc3cc(C4CC4)[nH]n3)cc(N3CCN(C)CC3)n2)on1,4.68 µM (active),–
CNC1CCC(N(Cc2cccc(-c3ccncc3)c2)C(=O)c2sc3ccccc3c2Cl)CC1 (stereo not given),18.6 µM (active),–
